We go through eight molecules from PubChem BioAssay (NCI).

Holding throughout (assay): NCI-60 one-dose screen, 48 h (100 = growth as untreated, 0 = no growth, -100 = all killed)
Details in all cases: 10 µM unless noted

Assay [1] deals with DU-145 prostate.
Assay [2] concerns K-562 leukemia.
The test system of assay [3] is MALME-3M melanoma.
The subject of assay [4] is MDA-MB-231 breast.
For assay [5], the system named is RXF 393 renal.
Assay [6] deals with SF-268 CNS.
The subject of assay [7] is SF-295 CNS.
Assay [8] concerns SF-539 CNS.
The subject of assay [9] is UACC-257 melanoma.
For assay [10], the system named is M14 melanoma.
For assay [11], the system named is HCT-15 colon.
Assay [12] concerns HT29 colon.
Assay [13] deals with SNB-75 CNS.
For assay [14], the system named is U251 CNS.
For assay [15], the system named is PC-3 prostate.
For assay [16], the system named is UACC-62 melanoma.
Assay [17] deals with LOX IMVI melanoma.
In assay [18] the test system is SK-MEL-28 melanoma.
In assay [19] the test system is SNB-19 CNS.
Assay [20] relates to SK-MEL-5 melanoma.

The panel holds about 83,000 compounds, 20% with a hit somewhere; the sample as a whole holds those more often.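 Percent growth is the endpoint: 0 to 100 indicates growth inhibition (40 means 60% inhibition), 0 means no net growth, and negative values indicate cell death.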 A number with no mark means an inactive call. Active and inactive are the calls of the source. Rule for the calls: active = growth percent below 10; inactive = the rest.

`CCCCn1c(-c2ccc(C(=O)O/N=C(\N)c3ccc4c(c3)OCO4)cc2)nc(-c2ccccc2)c1-c1ccccc1`: the growth in assay [1] is 46.4%; in assay [2], -5.48% (active); in assay [3], 55.6%; in assay [4] it was 33.1%; in [5] it was 34.7%; in [6] it was 29.4%. Besides, the growth in assay [7] was 61.4%; in assay [8] it was 58.1%; in assay [9] it was 79.9%; in [10], 54.1%; in assay [11], 19.4%; in [12], 19.7%. Moreover, the growth in assay [13] is -15.4% (active); in [14] it was 45%; in [15], 42.5%; in assay [16], 67.9%; in assay [17], -72.5% (active); in assay [18] it was 76.9%.
In the case of `Cc1ccc(NC(=O)C2CCC(CN3CCN(C)CC3)CC2)cc1Nc1nccc(-c2cccnc2)n1` (centres undefined), the growth in assay [1] is 100%; in assay [2], 58.3%; in assay [3], 104%; in assay [4], 101%; in assay [5], 96%; in [6], 100%. The growth was 101% in [7]; 63.4% in [8]; 115% in assay [9]; 98.8% in assay [10]; 95.2% in [11]; 77.6% in assay [13]. For the same molecule, the growth in [19] was 100%; in assay [14], 95%; in [15], 103%; in assay [16], 103%; in assay [17], 90.8%; in [18] it was 99.7%.
Consider `C=C(C)C(=O)Nc1ccc(NC(C)C)cc1`, for which the growth is 133% in [1]; 134% in assay [2]; 220% in [3]; 123% in assay [4]; 29.7% in assay [5]; 107% in assay [6]. Besides, the growth was 147% in assay [7]; 100% in [8]; -7.29% (active) in assay [9]; 101% in [10]; 125% in assay [11]; 114% in assay [12]. The growth was 102% in assay [13]; 123% in assay [14]; 134% in assay [20]; 118% in assay [16]; 114% in [17]; 119% in assay [18].
As for `Cc1cc(C)nc(SC2=C(Nc3ccc(O)cc3)C(=O)N(Cc3ccccc3)C2=O)n1`, the growth in assay [1] is 96.8% [40 µM]; in assay [2] it was 78.1% [40 µM]; in [3] it was 102% [40 µM]; in assay [4], 80.7% [40 µM]; in [5], 29.3% [40 µM]; in assay [6] it was 74.6% [40 µM]. The growth was 94.8% [40 µM] in assay [7]; 94.2% [40 µM] in assay [8]; 88.1% [40 µM] in assay [9]; 105% [40 µM] in assay [10]; 89.5% [40 µM] in [11]; 119% [40 µM] in [12]. Also, the growth in assay [13] was 89.8% [40 µM]; in [19] it was 85.1% [40 µM]; in assay [20], 82.4% [40 µM]; in assay [16], 68.4% [40 µM]; in assay [17], 82.8% [40 µM]; in [18] it was 112% [40 µM].
Consider `Cc1ccc(C2Oc3ccccc3C3CC(c4cccs4)=NN32)cc1` (centres undefined), for which the growth in [1] was 97%; in assay [2] it was 101%; in assay [3], 95.1%; in assay [4], 91.3%; in assay [5], 101%; in assay [6], 91.4%. Further, the growth in [7] is 99%; in assay [8], 90.1%; in assay [9], 98.6%; in assay [10] it was 99.3%; in assay [11] it was 100%; in assay [12], 109%. The growth in [13] was 81.7%; in assay [19] it was 96%; in assay [20], 96.3%; in assay [16], 96.2%; in assay [17] it was 94.4%; in assay [18], 103%.
Consider `CCC([N+](=O)[O-])S(=O)(=O)c1ccc(C)cc1` (centres undefined), for which the growth in assay [1] is 160%; in assay [2], 115%; in [3], 143%; in assay [4] it was 103%; in [5], 97.1%; in assay [6] it was 126%. Besides, the growth is 111% in [7]; 94.5% in assay [8]; 102% in [9]; 103% in [10]; 105% in assay [11]; 85.1% in assay [13]. Further, the growth in assay [19] is 94.4%; in assay [14], 100%; in assay [15], 101%; in assay [16], 101%; in assay [17], 98.2%; in assay [18], 112%.
As for `NC1=C(Cl)C(=O)c2ccc(S(N)(=O)=O)cc2C1=O`, the growth in assay [1] was -90.1% (active); in [2], -12.7% (active); in assay [3], -96.1% (active); in assay [4] it was -3.41% (active); in [5], -99.2% (active); in assay [6], -74.4% (active). Further, the growth is -86.1% (active) in assay [7]; -84.5% (active) in assay [8]; -95.3% (active) in [9]; -89.6% (active) in assay [10]; -58.2% (active) in assay [11]; -100% (active) in assay [13]. Besides, the growth is -73% (active) in [19]; -90.7% (active) in assay [14]; 1.22% (active) in assay [15]; -88% (active) in assay [16]; -85.1% (active) in assay [17]; -84.9% (active) in [18].
As to `Nc1n[nH]c2ccc([C@@H]3Nc4ccc5[nH]ncc5c4[C@H]4C5C=CC(C5)[C@@H]34)cc12` (some centres undefined), the growth in assay [1] is 8.03% (active); in assay [2] it was 8.61% (active); in assay [3] it was 43.1%; in [4] it was 25.5%; in assay [5], 17.8%; in assay [6] it was 20.3%. Further, the growth is 1.53% (active) in assay [7]; -31.4% (active) in assay [8]; 68.6% in assay [9]; 4.56% (active) in assay [10]; 10.8% in assay [11]; -9.96% (active) in assay [13]. The growth in assay [19] is 27%; in [14], 18%; in assay [15], 13.8%; in assay [16] it was 37.5%; in assay [17], 9.79% (active); in [18] it was 54.6%.
